# USP30 block = inhibitors of human USP30 deubiquitinase; Ubiquitin carboxyl-terminal hydrolase 30 (Homo sapiens), Q70CQ3; purified USP30, Ub-rhodamine cleavage fluorescence; inhibition, % at 25 µM; hit rate 5.3% among 47,000; AID 1645860, 2021
# USP17 block = inhibitors of human USP17 deubiquitinase; purified USP17, Ub-rhodamine cleavage fluorescence, 3 h; inhibition, % at 50 µM; hit rate 6.5% among 47,000; AID 1645855, 2021
# USP28 inh = inhibitors of human USP28 deubiquitinase; hit rate 3% among 47,000; purified USP28, Ub-rhodamine cleavage fluorescence, 30 min; inhibition, % at 25 µM; Ubiquitin carboxyl-terminal hydrolase 28 (Homo sapiens), Q96RU2
# OTUD3 block = inhibitors of human OTUD3 deubiquitinase. OTU domain-containing protein 3 (Homo sapiens), Q5T2D3. purified OTUD3, Ub-rhodamine fluorescence, 2 h. inhibition, % at 25 µM. hit rate 0.7% among 47,000. AID 1645858, 2021
# Target sequence (Q5T2D3 whole entry, looked up, the tested form may be a part): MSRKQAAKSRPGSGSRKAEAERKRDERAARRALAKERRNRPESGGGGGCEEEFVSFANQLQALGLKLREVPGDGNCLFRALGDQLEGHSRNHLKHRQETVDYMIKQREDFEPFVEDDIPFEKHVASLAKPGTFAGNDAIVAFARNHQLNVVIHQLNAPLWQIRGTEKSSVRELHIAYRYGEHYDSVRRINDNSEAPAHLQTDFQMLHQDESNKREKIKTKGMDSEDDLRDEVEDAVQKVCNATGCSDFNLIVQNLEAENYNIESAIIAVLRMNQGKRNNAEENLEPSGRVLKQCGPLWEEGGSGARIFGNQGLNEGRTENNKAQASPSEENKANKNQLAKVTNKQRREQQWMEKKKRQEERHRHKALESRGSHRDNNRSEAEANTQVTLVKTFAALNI
# Active calls of the source: *; · = no result given. Compounds with a hit are over-represented: about 12% of the library has one in this group of screens. Rule as the data show it: active = inhibition above about 30%; inactive = the rest.
SMILES,USP30 block,USP17 block,USP28 inh,OTUD3 block
O=C(COc1ccc(F)cc1)Nc1cnc(-c2cccc(Cl)c2)nc1,-247,-64,-84,-38
COC(=O)c1ccc(NC(=O)C[n+]2cc(-c3ccc(Cl)cc3)n3c2CCC3)cc1,21,-15,6,2
COc1ccc(O)c(C(=O)c2cc(C#N)c(=O)n(-c3cccc(C(F)(F)F)c3)c2)c1,-33,17,10,-15
COc1ccc(C(CNC(=O)c2cc(=O)c3c(C)cc(C)cc3o2)N2CCCC2)cc1 (stereo unspecified),3,-12,-5,-9
CCC(C)N(CCNC(=O)CC1Oc2ccccc2NC1=O)C1CCCCC1 (stereo unspecified),-10,-12,-8,-1
O=C(CNc1nc(Nc2ccccc2)nc(Nc2ccccc2)n1)Nc1ccccc1F,22,44*,21,9
O=C(CCn1c(=O)c2ccccc2n(Cc2ccc(F)cc2Cl)c1=O)NCc1ccco1,15,38*,6,19
Cc1cc(=O)oc2c1c(C)nn2-c1ccc([N+](=O)[O-])cc1,-43,-19,-20,-8
COc1ccc(C2c3c(-c4ccccc4O)n[nH]c3C(=O)N2Cc2ccco2)cc1OC (stereo unspecified),-2,-5,-8,-10
O=C(O)c1cccnc1N1CCCC1c1ccccc1 (stereo unspecified),-16,4,-7,-6
COc1ccc(N2CCN(C(=O)c3nnn(-c4ccc(OC)cc4)n3)CC2)cc1,36*,11,17,15
CC(=O)c1ccc(NC(=O)CSc2nc3nc(C)ccc3o2)cc1,-16,46*,-7,-2
COc1ccc(Sc2nnc(C)c3nnn(Cc4ccc(F)cc4)c23)cc1,28,32*,17,23
COC(=O)c1ccccc1NC(=O)CSc1ncnc2c1oc1ccccc12,33*,13,-4,10
O=C1N(Cc2cccc(Cl)c2)CCN1c1ccc(F)cc1F,9,0,48*,4
CCOc1ccccc1C(=O)N1CC(=O)N(Cc2ccc3c(c2)OCO3)CC(O)C1 (stereo unspecified),1,1,0,-4
O=C(CCCn1c(=O)c2ccccc2n(CC(=O)NCc2ccccc2Cl)c1=O)NCc1ccc2c(c1)OCO2,66*,27,33*,26
CC(=O)Nc1ccc(-c2nc(Cn3nc(C)cc3C)c(C)o2)cc1,-22,-16,-15,0
CN(Cc1ccccc1)S(=O)(=O)c1ccc(C(=O)Nc2ccc3c(c2)OCO3)cc1,19,6,6,4
Cc1cc(OCC(=O)Nc2ccccc2C#N)nc(N2CCCCCC2)n1,·,-10,·,16
Cc1nn(-c2ccc(-c3ccccc3)nn2)c(C)c1S(=O)(=O)NC(C)C,21,37*,8,9
CC1=C(c2ccc(C)c(C)c2)S(=O)(=O)NC1=NCC(=O)NCc1cccc(C)c1,2,11,3,-2
O=C(NCC(c1cccnc1)N1CCc2ccccc2C1)C(=O)Nc1ccc2c(c1)OCO2 (stereo unspecified),-6,75*,-6,0
Cc1nc(N)cc(C2CCCN2C(=O)c2cc(C(C)(C)C)[nH]n2)n1 (stereo unspecified),14,13,14,19
COc1ccc2c(c1)CCc1c-2n[nH]c1C(=O)N1CCN(C)CC1,-6,3,-6,0
SMILES,USP30 block,USP17 block,USP28 inh,OTUD3 block
O=C1CC(c2noc(-c3ccccn3)n2)CN1c1cccc(F)c1 (stereo unspecified),32*,16,16,18
Cn1c(=O)c(-c2ccc(C(=O)NCc3cccc(Cl)c3)cc2)nc2cccnc21,82*,67*,19,19
O=C(c1ccc(F)cc1)N1CCCC1c1ccnc(Nc2cnccn2)n1 (stereo unspecified),-4,3,1,-2
CN(C)C=Nc1c(C#N)nnn1-c1cc(Cl)cc(Cl)c1,-101,6,-18,-37
CCn1c(COc2ccc(Cl)c3cccnc23)nnc1SC(F)F,40*,18,20,19
Cc1ccc(C)c2[nH]c(=O)c(CN(CCO)C(=O)NC3CCCCC3)cc12,·,-11,·,-1
O=C(Cn1ncc2c(N3CCCCC3)ncnc21)NCc1ccc2c(c1)OCO2,55*,55*,13,17
Cc1ccc(CN2CC[C@@H]3[C@H]2C(=O)NC[C@H](CCC(=O)NCc2cccnc2)N3C)cc1,-43,-74,-9,-6
Cc1cccc(NS(=O)(=O)c2ccc3[nH]c(=O)cc(C(=O)O)c3c2)c1,-32,-28,18,18
Nc1c(-c2nc3ccccc3[nH]2)c2nc3ccccc3nc2n1Cc1ccccc1,-225,-5,-28,-21
CCCc1cc(=O)n2[nH]c(COc3ccccc3)c(-c3ccccc3)c2n1,55*,40*,40*,13
Cc1ccc(NC(=O)COC(=O)Cn2cnc3c2c(=O)n(C)c(=O)n3C)cc1F,0,-1,6,-2
CCc1ccc(N2CC(c3nnc(NC(=O)Cc4ccc(C)cc4)s3)CC2=O)cc1 (stereo unspecified),33*,50*,17,29
COc1cc2c(cc1OC)[C@H](C)N(CC1C(=O)O[C@@H]3C[C@@]4(C)CCC[C@H](C)C4=C[C@H]13)CC2 (stereo partly specified),-236,-19,-37,-60
COc1ccccc1NC(=O)c1nnn(Cc2nc(-c3ccc(C)cc3)oc2C)c1N,-22,4,-2,-15
COc1cc(NC(=O)c2cc(-c3ccncc3)n(-c3ccc(F)cc3)n2)cc(OC)c1,14,10,71*,-4
O=C(CSc1n[nH]c2nc3ccccc3n12)Nc1ccc2c(c1)OCO2,1,-28,37*,1
CCc1noc(-c2c(S(=O)(=O)NCc3ccccc3)c(C)n(C)c2C)n1,9,3,6,10
Cc1ccccc1Cc1nc(-c2ccc(=O)[nH]c2)no1,-1,3,84*,8
CN[C@H](CC(C)C)C(=O)N[C@H]1C(=O)N[C@@H](CC(N)=O)C(=O)N[C@H]2C(=O)N[C@H]3C(=O)N[C@H](C(=O)N[C@H](C(=O)O)c4cc(O)cc(O)c4-c4cc3ccc4O)[C@H](O)c3ccc(c(Cl)c3)Oc3cc2cc(c3OC2OC(CO)C(O)C(O)C2OC2C[C@](C)(N)[C@H](O)[C@H](C)O2)Oc2ccc(cc2Cl)[C@H]1O (stereo partly specified),-80,-10,-23,-28
O=C(CCCn1c(=O)c2ccccc2n(Cc2cc(=O)n3ccccc3n2)c1=O)NCc1ccco1,-4,-2,-1,1
CCOC(=O)c1cc(OCC(=O)Nc2ccccc2)c2cc(Cl)ccc2n1,-5,40*,-6,-2
O=C(COc1ccc2c(-c3ccccc3)cc(=O)oc2c1)Nc1cccnc1,68*,20,19,14
O=C(Oc1ccc2oc3ccccc3c2c1)c1ccc2c(=O)n3c(nc2c1)CCCCC3,-15,-2,-6,-4
Cc1cc(N2CCN(c3ncccn3)CC2)nc2ccc(NC(=O)C3CCC(C(C)(C)C)CC3)cc12 (stereo unspecified),0,2,0,-6
CC(NC(=O)c1ccco1)c1nc(-c2ccc3c(c2)ncn3C2CCCC2)no1 (stereo unspecified),-2,7,1,-3
Cc1cc(NC(=O)Cn2c(=O)n(CC3CCC(C(=O)NCCc4ccccc4)CC3)c(=O)c3ccccc32)n[nH]1 (stereo unspecified),45*,58*,30,36*
N#Cc1cccc(NC(=O)Nc2cccn(Cc3ccc(F)cc3)c2=O)c1,38*,74*,74*,4
O=c1cc(CNc2ccc(Br)cc2)nc2nc(-c3ccccc3)[nH]n12,32*,82*,42*,36*
